Test results as given in PubChem BioAssay (NCATS).
Values joined by “and” are separate entries in the source; they are usually repeats but may differ in a detail not shown here. Equal values may be shown once. Records with an inconclusive call do not appear. Active and inactive are the calls of the source. Unless noted, the call rests on the fitted dose curve; in most records, active means well fitted curve in the direction sought with a large enough effect; inconclusive means small, poorly fitted or top-dose-only effect, or another doubt; inactive means no such curve, though single readings can be large; an effect the other way counts as inactive or inconclusive.

Experiments:
[1] = Cell Viability - HepG2 (AID 433; calls by dose curve;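 further: potency means the concentration at half of the fitted maximal effect; cells exposed to compound for 40 hours; potency for ATP loss meaning cytotoxicity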); conditions: qHTS
Outline: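 Cytotoxicity read as ATP loss (CellTiter-Glo luminescence) after 40 hr compound exposure of HepG2, 1500 cells/well, 37 °C. AC50 by Hill equation; 0% set by DMSO, 100% inhibition by 100 uM tamoxifen.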

[2] = Cell Viability - Renal Proximal Tubule (AID 545); conditions: renal proximal tubule cells viability; series mostly up to 91.7 µM;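 further: cells exposed to compound for 40 hours; 0% = DMSO only and -100% = 100 µM tamoxifen; nearly all actives have a fitted effect of over 40% in size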
Outline: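 Viability taken as intracellular ATP (CellTiter-Glo luminescence) after 40 hr, 37 °C compound treatment of primary proximal tubule cells from rat kidney, 1000 cells/well; Hill-equation fits of qHTS concentration-response data gave AC50.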

[3] = Cellular Toxicity (caspase-3) HUV-EC-C (AID 656); conditions: HUV-EC-C cells, caspase-3 activation (apoptosis), vehicle = 0, 100 µM tamoxifen = 100%; series mostly up to 92.2 µM;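 further: 0% = DMSO basal and 100% = 100 µM tamoxifen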
Outline: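 Luminescent Caspase-Glo 3/7 readout after 16 h, 37 °C compound exposure of HUV-EC-C endothelial cells, 1000 per well, complete medium. AC50 derived by Hill fitting, with DMSO as baseline and 100 uM tamoxifen as full activation.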

[4] = Cellular Toxicity (caspase-3) SHSY5Y (AID 657); conditions: SH-SY5Y caspase-3 activation, DMSO zero, 10 µM staurosporine = 100%; series mostly up to 91.7 µM
Outline: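 Luminescent Caspase-Glo 3/7 read-out, 1 hr room temperature, follows 16 hours of compound treatment of SH-SY5Y cells at 37 °C. Normalization: DMSO basal, 10 uM staurosporine as 100%; AC50 values from Hill-equation concentration-response fits.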

[5] = Cellular Toxicity (caspase-3) MRC-5 (AID 659); conditions: MRC-5 cells, luminescence, normalized: DMSO 0%, 10 µM staurosporine 100%; series mostly up to 91.7 µM
Outline: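 MRC-5 fibroblasts, 1500/well; 16 h cpd, 37 °C; Caspase-Glo 3/7, 1 h RT; lumi read. Norm: DMSO = 0%, 10 uM staurosporine = 100%. Hill-fit AC50 from qHTS conc-response.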

[6] = target: Cytochrome P450 3A4 (Homo sapiens) (UniProt P08684); test: qHTS Assay for Inhibitors and Substrates of Cytochrome P450 3A4 (AID 884); conditions: recombinant CYP3A4, Luciferin-PPXE luminescence; series mostly up to 57.1 µM; further: nearly all actives have a fitted effect of over 50% in size; further: potency means the concentration at half of the fitted maximal effect
Sequence of Cytochrome P450 3A4 (Homo sapiens) (P08684 whole entry, looked up): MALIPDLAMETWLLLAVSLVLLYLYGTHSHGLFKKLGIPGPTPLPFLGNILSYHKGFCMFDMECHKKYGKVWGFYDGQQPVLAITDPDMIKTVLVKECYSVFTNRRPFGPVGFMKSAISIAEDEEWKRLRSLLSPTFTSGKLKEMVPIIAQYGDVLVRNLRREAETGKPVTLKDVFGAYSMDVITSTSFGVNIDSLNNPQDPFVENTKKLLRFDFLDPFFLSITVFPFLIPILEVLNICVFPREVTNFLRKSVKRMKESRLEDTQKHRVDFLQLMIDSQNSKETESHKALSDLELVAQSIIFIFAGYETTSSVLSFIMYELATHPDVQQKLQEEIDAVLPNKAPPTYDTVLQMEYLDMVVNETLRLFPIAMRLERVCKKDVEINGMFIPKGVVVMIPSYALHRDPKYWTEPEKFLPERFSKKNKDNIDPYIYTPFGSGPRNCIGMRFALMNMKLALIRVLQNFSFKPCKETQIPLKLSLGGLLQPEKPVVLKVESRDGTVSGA
Outline: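 Luminescent readout of luciferin produced by CYP3A4 (20 nM) dealkylation of Luciferin-PPXE, 25 uM (its KM). NADPH-driven reaction ran 60 min at RT after 10 min compound preincubation; data scaled to 57 uM ketoconazole as 100% inhibition.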

[7] = MultiTox-Fluor Cytotoxicity Assay - LYMP1-002 - Live Cells (AID 955); conditions: LYMP1-002 lymphoblastoid live-cell protease fluorescence viability; series mostly up to 46.1 µM; further: on the % scale 0 is the no-effect control and ±100 the full control effect
Outline: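 Cells were seeded at 2500 per well and incubated 5 hr. Compounds were then added for 16 hr at 37 C, followed by MultiTox-Fluor reagent for 60 min at room temperature and fluorescence reading of viable-cell protease signal.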

[8] = Cell Viability - LYMP1-003 - Assay at 24 hr (AID 963); conditions: LYMP1-003 lymphoblastoid cell viability; series mostly up to 92.2 µM;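 further: plate controls were DMSO only for no effect and tetraoctylammonium bromide positive control for full effect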
Outline: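 Cytotoxicity is scored as a concentration-dependent fall in ATP-linked luciferase signal in human lymphoblastoid LYMP1-003 cells treated 24 hr at 37 C in complete culture medium.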

[9] = Cell Viability - LYMP2-004 (AID 966); conditions: LYMP2-004 lymphoblastoid cell viability, qHTS; series mostly up to 92.2 µM;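 further: plate controls were DMSO only for no effect and tetraoctylammonium bromide control for full effect; nearly all actives have a fitted effect of over 65% in size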
Outline: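 qHTS cytotoxicity: human lymphoblastoid line, 24 hr compound treatment, 37 C, complete medium. Viability read as cellular ATP via luciferase luminescence; tetraoctylammonium bromide served as positive control.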

[10] = Cell Viability - LYMP2-009 (AID 968); conditions: LYMP2-009 lymphoblastoid cell viability; series mostly up to 92.2 µM;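 further: 0% = DMSO alone and the full-kill end = tetraoctylammonium bromide at 92 µM; nearly all actives have a fitted effect of over 55% in size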
[11] = Cell Viability - LYMP2-017 (AID 972); conditions: LYMP2-017 lymphoblastoid cell viability; series mostly up to 92.2 µM; further: on the % scale 0 is the no-effect control and ±100 the full control effect; nearly all actives have a fitted effect of over 55% in size
Outline: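 Cytotoxicity is scored as a concentration-dependent drop in cellular ATP in a human lymphoblastoid line after 24 hr treatment at 37 C. Values are AC50s from Hill-equation modelling.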

[12] = Cell Viability - LYMP2-025 (AID 976); conditions: LYMP2-025 lymphoblastoid cell viability; series mostly up to 92.2 µM;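 further: plate controls were DMSO only for no effect and tetraoctylammonium bromide control for full effect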
Outline: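 Acute cytotoxicity is scored as a concentration-dependent fall in intracellular ATP, measured by luciferase luminescence, in human lymphoblastoid LYMP2-025 cells exposed to compound for 24 hours at 37 C. AC50 values come from standard Hill fits.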

[13] = Cell Viability - LYMP2-012 (AID 982); conditions: LYMP2-012 lymphoblastoid cell viability qHTS; series mostly up to 92.2 µM;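 further: cellular ATP by luciferase luminescence where a drop means cytotoxicity; cells exposed to compound for one day before reading; 0% = DMSO only and full loss = 92 µM tetraoctylammonium bromide; nearly all actives have a fitted effect of over 55% in size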
[14] = Cell Viability - LYMP2-016 (AID 984); conditions: LYMP2-016 lymphoblastoid cell viability, qHTS; series mostly up to 92.2 µM; further: on the % scale 0 is the no-effect control and ±100 the full control effect; nearly all actives have a fitted effect of over 55% in size
Outline: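 Cytotoxicity was scored by luminescent ATP content (CellTiter-Glo) after 24 h compound exposure at 37 C of a human lymphoblastoid line at 2500 cells/well. Concentration-response data were fitted to the Hill equation for AC50.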

[15] = Cell Viability - LYMP1-002 - Assay at 40 hr (AID 994); conditions: LYMP1-002 lymphoblastoid cell viability; series mostly up to 92.2 µM;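 further: 0% = DMSO only and full inhibition = 92 µM tetraoctylammonium bromide; nearly all actives have a fitted effect of over 60% in size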
Outline: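 Cells are plated at 2500 per well and rested 5 hr at 37 C. Compounds are added and incubated 40 hr at 37 C. CellTiter-Glo reagent is added for 30 min at room temperature before luminescence is read.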

[16] = qHTS Assay for Identification of Small Molecule Inducers of Hypoxia Response (AID 2120; active means well fitted curve in the direction sought with a large enough effect in the signal ratio, with a control signal flat, not every such curve was filed as active; the % refers to the signal ratio; further: potency means the concentration at half of the fitted maximal effect; on activation: 0% is about no effect); conditions: hypoxia response reporter cells, beta-lactamase ratio readout; series mostly up to 104 µM
Outline: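 Cell-based qHTS for reporter induction: hypoxia response element controlled beta-lactamase in ME-180 cells. Compounds incubated 17 h at 37 degrees C; activity from blue/green (460/530 nm) ratio, inducers ranked by AC50.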

[17] = qHTS assay for small molecule antagonists of retinoid X receptor alpha signaling (AID 588546); conditions: HEK293T RXRa-UAS-bla, beta-lactamase ratio, antagonist mode; measured here: W530 green channel, cytotoxicity proxy;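 further: cells stimulated with 9-cis-retinoic acid as agonist; on the % scale 0 is the no-effect control and ±100 the full control effect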
Outline: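 Beta-lactamase reporter inhibition, read as CCF4 fluorescence ratio (ex 405, em 460/530 nm) after 2 h at RT. HEK293T UAS-bla cells, 2500/well, were stimulated with 9-cis-RA at 500 or 100 nM final alongside test compound for 18 h at 37 C.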

[18] = qHTS assay for environmental chemicals that activate the Aryl hydrocarbon Receptor (AhR) signaling pathway (AID 651777); conditions: 1A2-DRE human hepatoma cells, luciferase, 24 h; activation: stronger effect = higher value; further: nearly all actives have a fitted effect of over 15% in size; further: potency means the concentration at half of the fitted maximal effect; on activation: % of control where 0% means no effect
Outline: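 Luminescence (One-Glo, 30 min, room temperature) reports AhR-driven luciferase in stably transfected human hepatoma cells bearing DRE and CYP1A2 promoter. Cells (1,200/well) were treated with compound for 24 hr at 37 C in qHTS format.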

[19] = target: Peroxisome proliferator-activated receptor alpha (Homo sapiens) (UniProt Q07869); test: qHTS assay for small molecule agonists of the peroxisome proliferator-activated receptor alpha (PPARalpha) signaling pathway (AID 651778); conditions: PathHunter PPARalpha complementation, chemiluminescence, 6 h; stronger effect = higher value; further: % of control where 0% means no effect
Sequence of Peroxisome proliferator-activated receptor alpha (Homo sapiens) (Q07869 whole entry, looked up, the tested form may be a part): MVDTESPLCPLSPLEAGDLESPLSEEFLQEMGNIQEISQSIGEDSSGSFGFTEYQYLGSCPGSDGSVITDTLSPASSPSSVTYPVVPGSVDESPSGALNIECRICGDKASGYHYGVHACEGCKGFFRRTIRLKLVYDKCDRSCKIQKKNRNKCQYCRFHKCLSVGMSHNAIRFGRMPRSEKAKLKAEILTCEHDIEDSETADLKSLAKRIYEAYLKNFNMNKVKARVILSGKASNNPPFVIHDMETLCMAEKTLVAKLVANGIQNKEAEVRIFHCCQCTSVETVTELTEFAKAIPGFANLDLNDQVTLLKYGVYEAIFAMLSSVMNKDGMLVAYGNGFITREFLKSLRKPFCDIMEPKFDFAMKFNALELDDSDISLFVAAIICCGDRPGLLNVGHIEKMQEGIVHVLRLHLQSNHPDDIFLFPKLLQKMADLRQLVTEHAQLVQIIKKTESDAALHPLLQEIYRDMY
Outline: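 Enzyme-fragment complementation assay in which ligand-bound PPARalpha translocates and forms an active enzyme that generates chemiluminescence. Cells were plated overnight, exposed to compound for 6 hr at 37 C, and then given detection reagent for 60 min at room temperature.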

[20] = qHTS assay for small molecule agonists of the antioxidant response element (ARE) signaling pathway measured by Nrf2-dependant transcriptional activity - cell viability counter screen (AID 720653; active means well fitted curve in the direction sought with a large enough effect in the repeat runs; an effect the other way counts as inactive or inconclusive; further: on the % scale 0 is the no-effect control and ±100 the full control effect); conditions: ARE-bla HepG2 viability, CellTiter-Glo ATP luminescence, 16 h; stronger effect = lower value
Outline: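 ARE-bla HepG2 cells treated with compounds for 16 h at 37C; this counter screen measures viability as intracellular ATP by CellTiter-Glo luminescence after 30 min at room temperature.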

CCCCCCCCCCCOC(=O)c1ccccc1C(=O)OCCCCCCCCCCC
inactive: Potency [1] > 92 µM | outcome [2] | outcome [3] | outcome [4] | outcome [5] | Potency [6] | outcome [7] | outcome [8] | Potency [9] | Potency [10] | Potency [11] | Potency [12] | Potency [13] | Potency [14] | Potency [15] | Potency [16] | activation [18] -2.18% | max response [19] 0.22% | max response [20] 3.11%
5.25%: max response [17]

Oc1cc(Cl)c(Cl)c(Cl)c1
inactive: outcome [3] | outcome [4] | outcome [5] | outcome [7] | outcome [8] | Potency [15] | Potency [16] | activation [18] 1.76% | max response [19] -3.78% | max response [20] -10.7%
active: Potency [1] 59.9 µM

c1ccc2c(c1)ccc1cc3c(ccc4ccccc43)cc12
active: Potency [16] 44.7 µM | Potency [18] 2.82 µM

c1ccc(P(c2ccccc2)c2ccccc2)cc1
inactive: Potency [1] > 92 µM | outcome [2] | outcome [3] | outcome [4] | outcome [5] | Potency [6] | outcome [7] | outcome [8] | Potency [9] | Potency [10] | Potency [11] | Potency [12] | Potency [13] | Potency [14] | Potency [15] | Potency [16] | activation [18] 0.491% | max response [19] -4.42% | max response [20] -10.4%
-7.38%: max response [17]

C=CC(=O)OCCO
inactive: Potency [1] > 92 µM | outcome [2] | outcome [3] | outcome [4] | outcome [5] | Potency [6] | outcome [7] | outcome [8] | Potency [12] | Potency [14] | Potency [15] | Potency [16] | max response [19] 5.17% | max response [20] -2.67%
-12.5%: max response [17]

CN(C)c1ccc(N=Nc2ccccc2)cc1
active: Potency [18] 44.7 µM
-11.2%: max response [17]
inactive: Potency [1] > 92 µM | outcome [3] | outcome [4] | outcome [5] | Potency [6] | outcome [7] | outcome [8] | Potency [9] | Potency [11] | Potency [12] | Potency [13] | Potency [14] | Potency [15] | Potency [16] | max response [19] -12.4% | max response [20] -5.92%

CCCN(CCC)c1c([N+](=O)[O-])cc(C(F)(F)F)cc1[N+](=O)[O-]
-6.59% and -3.08%: max response [17]
inactive: Potency [1] > 92 µM | outcome [2] | outcome [3] | outcome [4] | outcome [5] | outcome [7] | outcome [8] | Potency [9] | Potency [10] | Potency [11] | Potency [12] | Potency [13] | Potency [14] | Potency [15] | Potency [16] | activation [18] 0.344% and 0.563% | max response [19] 2.49% and -0.599% | max response [20] -5.66% and -9.4%

Cc1cc(C)cc(OP(=O)(Oc2cc(C)cc(C)c2)Oc2cc(C)cc(C)c2)c1
inactive: Potency [1] > 92 µM | outcome [2] | outcome [3] | outcome [4] | outcome [5] | outcome [7] | outcome [8] | Potency [9] | Potency [10] | Potency [11] | Potency [12] | Potency [13] | Potency [14] | Potency [15] | Potency [16] | activation [18] 12.8% | max response [19] -0.353% | max response [20] -9.8%
17.8%: max response [17]
active: Potency [6] 2.51 µM

CC(C#N)CCC#N (stereo not drawn)
inactive: Potency [1] > 92 µM | outcome [2] | outcome [3] | outcome [4] | outcome [5] | Potency [6] | outcome [7] | outcome [8] | Potency [9] | Potency [10] | Potency [11] | Potency [12] | Potency [13] | Potency [14] | Potency [15] | Potency [16] | activation [18] -0.458% | max response [19] -3.28% | max response [20] 0.528%
-1.82%: max response [17]

Nc1c(Br)cc([N+](=O)[O-])cc1[N+](=O)[O-]
inactive: Potency [1] > 92 µM | outcome [2] | outcome [3] | outcome [4] | outcome [5] | outcome [7] | outcome [8] | Potency [9] | Potency [10] | Potency [11] | Potency [12] | Potency [13] | Potency [14] | Potency [15] | Potency [16] | activation [18] 3.36% | max response [19] -5.44% | max response [20] 13.3%

[O-][Cl+2]([O-])O
-3.35%: max response [17]
inactive: Potency [1] > 92 µM | outcome [2] | outcome [3] | outcome [4] | outcome [5] | Potency [6] | outcome [7] | outcome [8] | Potency [9] | Potency [10] | Potency [11] | Potency [12] | Potency [13] | Potency [14] | Potency [15] | Potency [16] | activation [18] 0.0972% | max response [19] -2.92% | max response [20] 27.9%

Nc1ccc([N+](=O)[O-])cc1N
7.14% and -1.85%: max response [17]
inactive: Potency [1] > 92 µM | outcome [2] | outcome [3] | outcome [4] | outcome [5] | Potency [6] | outcome [7] | outcome [8] | Potency [9] | Potency [10] | Potency [11] | Potency [12] | Potency [13] | Potency [14] | Potency [15] | Potency [16] | activation [18] 1.47% and 1.07% | max response [19] -9.77% and -2.05% | max response [20] 0.262% and -5.88%
